According to PubChem BioAssay (NCI):
About 83,000 compounds went through this panel and 20% of them were active in at least one assay; those are over-represented in the sample as a whole.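 Results are percent growth after 48 hours of single-concentration exposure. 100 means growth as in untreated cells, lower positive values show inhibition; negative values down to -100 show cell death.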 Active and inactive are the calls of the source.

The compounds below were run on COLO 205 colon (assay: NCI-60 one-dose screen, 48 h (100 = growth as untreated, 0 = no growth, -100 = all killed)). Conditions: 10 µM unless noted.
Protocol: Cells are grown in 96 well plates and exposed to the test compound for 48 hours. Compounds are tested at a single concentration, which is 10^-5 M for most compounds. The reported endpoint is percent growth (GI% or GIPRCNT), where numbers from 0 - 100% represent growth inhibition, and numbers from -100% - 0 represent cell death. For example, a value of 40 represents 60% growth inhibition. A value of 0 means no net growth occurred over the course of the experiment. A value of -40 indicates 40% of cells at the beginning of the experiment died by the end of the experiment. A value of -100 means all cells are dead at the end of the experiment.
NCI-60 Human Tumor Cell Lines Screen was performed using the standard one-dose NCI protocol, which is described in more detail at https://dtp.cancer.gov/discovery_development/nci-60/default.htm.
Compounds with GIPRCNT values below 10 were considered active. Activity score was based on GIPRCNT using the following formula: […]
Score is 0 for GIPRCNT values of 100 or above, 50 for GIPRCNT values of 0, and 100 for GIPRCNT values of -100.
With `COc1cc2c(c(OC)c1OC)-c1ccc(N)c(=O)cc1[C@@H](NC(C)=O)CC2` the growth was -71.8% (active).
For `CCCCCCCCN(CCCCCCCC)CCCCCCNc1cc(OC)cc2cccnc12`, the growth was 33.3% (inactive).
With `Cc1nc2c3c(ncn2n1)Oc1c(c(=O)[nH]c2ccccc12)C3c1ccc(Cl)cc1` (stereo not given) the growth was 107% (inactive).
In the case of `NC(N)=Nc1nc2ccccc2o1`, the growth is reported as 138% (inactive).
`CCCCCCCCCCCCNC(=O)[C@H]1CSC(c2cc(Br)cs2)N1` (stereo not given in full) was tested, and the growth was 108% (inactive).
`C/C(=C\c1ccc(OCC(=O)O)c(Cl)c1Cl)[N+](=O)[O-]` was tested, and the growth was 112% (inactive).
`O=C(O)COc1ccc(-c2cssc2=S)cc1` was tested, and the growth was 109% (inactive).
In the case of `Oc1ccccc1/C=N/NC(=S)NC1CC2C=CC1C2` (stereo not given), the growth is reported as 108% (inactive).
`CCCCCCN1CSC(=S)N(CCCCCC)C1` was tested, and the growth was 106% (inactive).
With `CCN1CCN(c2nc(NNC(=O)c3ccccc3)nc(N3CCN(C(c4ccccc4)c4ccccc4)CC3)n2)CC1` the growth was -57% (active).
For `O=C(O)/C=C/C(=O)c1ccc(Cl)cc1`, the growth was 120% (inactive).
With `c1cc2[nH]ncc2cc1-c1nc2ccc3[nH]ncc3c2c2c1CCC2` the growth was 25.7% (inactive).
For `Nc1nc(-c2ccccc2)c(CCCOc2ccc(NC(=O)CBr)cc2)c(=O)[nH]1`, the growth was 118% (inactive).
In the case of `Cc1cc(C2(c3cc(C)c(O)cc3C)OS(=O)(=O)c3ccccc32)c(C)cc1O`, the growth is reported as 111% (inactive).
With `C=C[C@@H]1C[C@@H]2Cc3c(C)cc(C)cc3N1O2` the growth was 100% (inactive).
With `O=S(=O)(NCCCNc1nccc(-n2ccc3cccnc32)n1)c1ccc(Br)cc1` the growth was 114% (inactive).
For `CC(C)(C)n1cc(-c2ccnc(NCCNS(=O)(=O)c3ccc(F)cc3)c2)c(-c2cccc(O)c2)n1`, the growth was -2.98% (active).
With `CCc1cnc(=S)n(-c2ccccc2)c1` the growth was 120% (inactive).
In the case of `CCOC(=O)C1CCNC(=O)C1=O` (stereo not given), the growth is reported as 114% (inactive).
In the case of `O=C(O)C1CCCN1` (stereo not given), the growth is reported as 110% (inactive).
For `COC(=O)c1nc(-c2ccccc2)oc1S(=O)(=O)N1CCN(c2cccc(Cl)c2)CC1`, the growth was 82.5% (inactive).
For `O=C(CSc1nc2ccccc2[nH]1)Nc1ccc(-c2nc3ccccc3s2)c(Cl)c1`, the growth was 19.5% (inactive).
In the case of `C=C1C(=O)O[C@H]2[C@H]1CC/C(COC(=O)NCc1ccccc1OC)=C\CC[C@@]1(C)O[C@@H]21`, the growth is reported as -35.2% (active).
In the case of `COc1ccc2[nH]c(=O)c(/C=N/Nc3nc(-c4ccccc4)cs3)c(O)c2c1`, the growth is reported as 106% (inactive).
For `C=C1c2nc3ccccc3n2C=C(c2ccc(Cl)cc2)N1Cc1ccccc1`, the growth was 105% (inactive).
In the case of `OB(O)c1cccc(-c2nc3ccc4[nH]ncc4c3c3c2CCCC3)c1F`, the growth is reported as 38.7% (inactive).
`CN(CCCCCl)P(=O)(OCc1ccc([N+](=O)[O-])o1)C(F)(F)C[C@H](NC(=O)CNC(=O)c1ccc(N=[N+]=[N-])cc1)C(=O)NCCc1ccc(O)cc1` (stereo not given in full) was tested, and the growth was 36.9% (inactive).
For `CCOC(=O)C1C(=O)C=C(c2ccc(OC)cc2)CC1c1sc(N(C)Cc2ccccc2)nc1Cl` (stereo not given), the growth was 108% (inactive).
For `CCOC(=O)C1=C(C)NC(C)=C(C(=O)OCC)C1(C)C`, the growth was 113% (inactive).
With `COc1cccc(-c2cc3c(O)cc(C#N)cc3[nH]2)c1` the growth was 115% (inactive).
With `COc1ccc(/C=C2\N=C(c3ccccc3)N(C(=O)c3ccccc3O)NC2=O)cc1` the growth was 112% (inactive).
With `COc1ccc(C2C=C(c3ccc(Cl)cc3)N=C3SC=C(C)N32)c(Br)c1` (stereo not given) the growth was 18.6% (inactive).
With `CCC(=O)Oc1ccc(/C(=C(/C)Cc2cccc(OC)c2)c2ccc(OCCN(C)C)cc2)cc1` the growth was 102% (inactive).
For `O=C(CSc1nc2ccccc2[nH]1)c1ccc(N2CCOCC2)cc1`, the growth was 117% (inactive).
`CCN(CC)CCOC(=O)C(c1ccccc1)(c1ccccc1)C(C)C` was tested, and the growth was 66.3% (inactive).
With `O=C1Nc2ccc(Cl)cc2C12Nc1cc(Cl)ccc1S2` (stereo not given) the growth was 101% (inactive).
In the case of `CN(C)c1cccc2c(S(=O)(=O)/N=C(\N)Nc3nc4ccccc4s3)cccc12`, the growth is reported as 85.6% (inactive).
`O=C(Nc1ccncc1)C(=O)c1cn(S(=O)(=O)c2ccc(Cl)cc2)c2ccccc12` was tested, and the growth was 106% (inactive).
In the case of `O=[N+]([O-])c1ccc(/C=C/C2(CCl)OCCO2)cc1`, the growth is reported as 107% (inactive).
For `COc1cc(-c2nn(-c3cccc(NC(=O)c4cccc(C(F)(F)F)c4)c3)cc2-c2ccncc2)ccc1Cl`, the growth was 7.11% (active).
